Measured values taken from PubChem BioAssay (EPA / NIEHS).
Values joined by “and” are separate entries in the source; they are usually repeats but may differ in a detail not shown here. Identical values can stand only once. A structure can be active in one record and inactive in another. Active and inactive are the calls of the source. The calls were made as follows: active = hit-call score of the fitted dose curve at least 0.9, where 1 is the maximum; inactive = score below 0.9.

Key:
[1] = ATG_GLI_CIS: Attagene CIS-FACTORIAL HepG2 Assay for human Zinc Finger Protein GLI1 (AID 2282945); conditions: HepG2, Attagene cis-factorial reporter mRNA, GLI element; actives raise or lower the signal
Method in brief: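 Transiently transfected HepG2 cells report endogenous transcription factor activity via cis-element-driven reporter units. After 24 h compound exposure, reporter mRNA was measured by RT-PCR with capillary electrophoresis; bidirectional fitting against DMSO baseline.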

[2] = biological target: Bile acid receptor (Homo sapiens) (UniProt Q96RI1); assay: ATG_IR1_CIS: Attagene CIS-FACTORIAL HepG2 Assay for human Nuclear Receptor Subfamily 1 Group H Member 4 (NR1H4), IR1 submotif (AID 2282946); conditions: IR1 reporter transcription, actives raise or lower the signal
Method in brief: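 HepG2 cells transiently transfected with multiple cis-promoter-driven reporter units to measure endogenous transcription factor activity; 24 h exposure. Reporter mRNA read by RT-PCR, FAM labelling, HpaI digestion and capillary electrophoresis. Bidirectional fit versus DMSO.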

[3] = ATG_GRE_CIS: Attagene CIS-FACTORIAL HepG2 Assay for human Glucocorticoid Response Elements (GRE) (AID 2282947); conditions: HepG2 GRE cis-reporter, Attagene multiplex mRNA; actives raise or lower the signal
Method in brief: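 Endogenous transcription factor activity is read through cis-element reporter constructs transiently transfected into HepG2 cells. After 24 h treatment, labelled RT-PCR products are resolved by capillary electrophoresis; DMSO sets baseline for bidirectional curve fitting.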

[4] = ATG_ISRE_CIS: Attagene CIS-FACTORIAL HepG2 Assay for human Interferon Regulatory Factor 1 (IRF1) binding to an Interferon-Stimulated Response Element (ISRE) (AID 2282948); conditions: HepG2 ISRE cis-reporter (Attagene), mRNA transcription readout; actives raise or lower the signal
Method in brief: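 Quantitation relies on labelled RT-PCR fragments separated by capillary electrophoresis. Human HepG2 cells bearing cis-promoter reporter constructs were treated 24 h; DMSO served as baseline for bidirectional fitting.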

[5] = ATG_M_32_CIS: Attagene CIS-FACTORIAL HepG2 Assay for M32 Transcription Factor (Internal Marker) (AID 2282949); conditions: HepG2 Attagene cis-factorial M32 reporter, mRNA; actives raise or lower the signal;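 also: background control marker of the multiplexed CIS panel rather than a real target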
Method in brief: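 Following 24 h chemical exposure of HepG2 cells transiently expressing cis-promoter reporter constructs, reporter transcript levels were determined by RT-PCR with fluorescent labelling and capillary electrophoresis, then fitted bidirectionally against DMSO.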

[6] = ATG_M_06_CIS: Attagene CIS-FACTORIAL HepG2 Assay for M06 Transcription Factor (Internal Marker) (AID 2282950); conditions: HepG2 Attagene CIS-FACTORIAL M06 internal marker reporter; actives raise or lower the signal
Method in brief: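 Terse: HepG2, transient MRTU transfection (FuGene 6), 24 h dosing; total RNA, oligo(dT) RT, PCR, FAM label, HpaI cut, capillary electrophoresis; bidirectional fit vs DMSO baseline; background-control endpoint.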

[7] = biological target: Hypoxia-inducible factor 1-alpha (Homo sapiens) (UniProt Q16665); assay: ATG_HIF1a_CIS: Attagene CIS-FACTORIAL HepG2 Assay for human Hypoxia Inducible Factor 1 (HIF1A) (AID 2282951); conditions: HepG2 Attagene cis-factorial HIF1a reporter transcription; actives raise or lower the signal
Method in brief: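 HepG2 cells transiently transfected with multiplexed cis-promoter reporter units; reporter mRNA read 24 h after dosing by RT-PCR, 6-FAM primer-extension labelling, HpaI digestion and capillary electrophoresis. Bidirectional fit versus DMSO baseline.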

[8] = biological target: Hepatocyte nuclear factor 6 (Homo sapiens) (UniProt Q9UBC0); assay: ATG_HNF6_CIS: Attagene CIS-FACTORIAL HepG2 Assay for human Hepatocyte Nuclear Factor 6 (HNF6) (AID 2282952); conditions: HepG2 Attagene cis-factorial HNF6 reporter transcription; actives raise or lower the signal
Method in brief: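 Multiplexed mRNA reporter assay in transfected HepG2; 24 h dosing; RT-PCR plus capillary electrophoresis fluorescence; DMSO-referenced bidirectional curve fitting.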

[9] = biological target: Heat shock factor protein 1 (Homo sapiens) (UniProt Q00613); assay: ATG_HSE_CIS: Attagene CIS-FACTORIAL HepG2 Assay for human Heat Shock Transcription Factor 1 (HSE) (AID 2282953); conditions: HepG2 HSE cis-reporter, Attagene RNA transcription; actives raise or lower the signal
Method in brief: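 Read-out: fluorescence of reporter-specific RT-PCR fragments separated by capillary electrophoresis. HepG2 carrying transfected cis-element reporter units; 24 h dosing; activity fitted in both directions relative to DMSO baseline.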

[10] = ATG_MRE_CIS: Attagene CIS-FACTORIAL HepG2 Assay for human Metal Responsive Element (MRE) (AID 2282954); conditions: HepG2 MRE cis-reporter transcription, Attagene multiplex; actives raise or lower the signal
Method in brief: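 Fluorescent reporter fragments separated by capillary electrophoresis give mRNA induction for the MRE unit after 24 h treatment of transfected HepG2 cells. Endogenous transcription-factor activity is read; DMSO serves as negative control and baseline.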

Measured: AC50

Bile acid receptor (Homo sapiens), sequence (Q96RI1 whole entry, looked up): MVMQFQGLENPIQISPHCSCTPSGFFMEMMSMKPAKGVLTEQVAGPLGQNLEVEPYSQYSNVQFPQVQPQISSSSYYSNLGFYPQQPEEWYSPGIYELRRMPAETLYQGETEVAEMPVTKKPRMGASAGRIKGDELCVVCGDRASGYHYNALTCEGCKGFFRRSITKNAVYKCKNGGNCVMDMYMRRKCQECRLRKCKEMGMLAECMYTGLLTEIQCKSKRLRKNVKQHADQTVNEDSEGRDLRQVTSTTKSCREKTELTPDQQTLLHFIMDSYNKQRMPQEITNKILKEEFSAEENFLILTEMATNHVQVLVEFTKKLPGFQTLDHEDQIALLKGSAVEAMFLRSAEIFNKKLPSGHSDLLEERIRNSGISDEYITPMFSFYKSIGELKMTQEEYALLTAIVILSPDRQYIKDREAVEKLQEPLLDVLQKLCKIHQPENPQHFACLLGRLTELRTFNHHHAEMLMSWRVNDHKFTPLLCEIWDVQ
Hepatocyte nuclear factor 6 (Homo sapiens), sequence (Q9UBC0 whole entry, looked up): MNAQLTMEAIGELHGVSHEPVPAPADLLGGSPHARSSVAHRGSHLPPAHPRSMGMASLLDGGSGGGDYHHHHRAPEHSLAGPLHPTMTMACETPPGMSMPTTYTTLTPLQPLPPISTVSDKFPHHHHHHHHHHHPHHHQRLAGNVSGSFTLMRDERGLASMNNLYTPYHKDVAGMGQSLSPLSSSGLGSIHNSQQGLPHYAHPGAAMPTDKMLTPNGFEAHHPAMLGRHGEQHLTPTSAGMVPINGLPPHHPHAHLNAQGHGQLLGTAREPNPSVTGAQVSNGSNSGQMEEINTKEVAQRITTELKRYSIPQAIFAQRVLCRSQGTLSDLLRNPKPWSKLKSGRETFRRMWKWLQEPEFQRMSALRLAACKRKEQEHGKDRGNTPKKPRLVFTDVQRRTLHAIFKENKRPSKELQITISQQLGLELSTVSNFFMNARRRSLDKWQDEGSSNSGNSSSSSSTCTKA
Hypoxia-inducible factor 1-alpha (Homo sapiens), sequence (Q16665 whole entry, looked up): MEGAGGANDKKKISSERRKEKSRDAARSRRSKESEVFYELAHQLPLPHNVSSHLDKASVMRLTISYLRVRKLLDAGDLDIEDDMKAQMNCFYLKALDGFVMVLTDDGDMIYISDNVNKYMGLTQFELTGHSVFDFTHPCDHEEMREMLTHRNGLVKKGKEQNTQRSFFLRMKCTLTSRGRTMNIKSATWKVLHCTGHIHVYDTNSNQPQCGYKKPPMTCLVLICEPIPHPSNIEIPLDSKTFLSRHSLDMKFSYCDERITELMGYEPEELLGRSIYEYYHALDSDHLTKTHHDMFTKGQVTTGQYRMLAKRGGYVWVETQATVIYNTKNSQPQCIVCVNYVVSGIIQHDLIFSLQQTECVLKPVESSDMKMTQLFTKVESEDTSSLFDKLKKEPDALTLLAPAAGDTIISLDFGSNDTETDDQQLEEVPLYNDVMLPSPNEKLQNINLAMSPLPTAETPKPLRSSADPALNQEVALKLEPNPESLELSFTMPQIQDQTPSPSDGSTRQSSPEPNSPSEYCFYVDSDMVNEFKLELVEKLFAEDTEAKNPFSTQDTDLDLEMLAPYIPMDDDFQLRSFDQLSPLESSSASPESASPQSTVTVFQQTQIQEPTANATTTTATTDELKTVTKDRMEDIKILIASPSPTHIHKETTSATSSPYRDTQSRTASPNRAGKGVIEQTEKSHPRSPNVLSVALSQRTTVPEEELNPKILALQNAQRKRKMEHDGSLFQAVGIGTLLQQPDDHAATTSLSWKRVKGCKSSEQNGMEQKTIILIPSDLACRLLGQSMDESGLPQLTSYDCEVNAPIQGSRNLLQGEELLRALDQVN
Heat shock factor protein 1 (Homo sapiens), sequence (Q00613 whole entry, looked up, the tested form may be a part): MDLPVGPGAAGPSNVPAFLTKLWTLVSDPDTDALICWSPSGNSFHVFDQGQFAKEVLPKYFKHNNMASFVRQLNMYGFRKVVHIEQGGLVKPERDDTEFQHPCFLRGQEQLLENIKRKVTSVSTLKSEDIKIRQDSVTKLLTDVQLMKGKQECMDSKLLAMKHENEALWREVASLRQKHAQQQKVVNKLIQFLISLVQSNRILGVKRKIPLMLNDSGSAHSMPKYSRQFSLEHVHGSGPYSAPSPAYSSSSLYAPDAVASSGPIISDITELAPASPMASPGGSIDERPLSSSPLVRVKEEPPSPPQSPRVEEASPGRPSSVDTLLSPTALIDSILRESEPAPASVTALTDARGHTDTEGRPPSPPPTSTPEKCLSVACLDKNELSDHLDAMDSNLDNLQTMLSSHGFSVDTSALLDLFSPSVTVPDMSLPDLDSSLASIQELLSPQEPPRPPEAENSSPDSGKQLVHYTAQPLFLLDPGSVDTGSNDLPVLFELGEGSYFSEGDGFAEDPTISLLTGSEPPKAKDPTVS

Cc1c(F)c(F)c(COC(=O)C2C(/C=C(\Cl)C(F)(F)F)C2(C)C)c(F)c1F (stereo not drawn)
inactive: all assays above

CCCCNC(=O)n1c(NC(=O)OC)nc2ccccc21
inactive: all assays above

N#Cc1nn(-c2c(Cl)cc(C(F)(F)F)cc2Cl)c(N)c1S(=O)C(F)(F)F (stereo not drawn)
inactive: [1] | [2] | [3] | [4] | [5] | [6] | [7] | [8] | [10]
active: [3] 29 µM | [8] 44.7 µM | [10] 38.8 µM

CCCCNC(=O)OCC#CI
active: [1] 51.8 µM | [2] 160 µM | [4] 33 µM | [9] 25.6 µM | [10] 35.9 µM
inactive: [1] | [2] | [3] | [4] | [5] | [6] | [7] | [8] | [9] | [10]

CCOP(=S)(OCC)SCn1c(=O)oc2cc(Cl)ccc21
active: [7] 28.8 µM | [9] 78.7 µM | [10] 66.2 µM
inactive: all other assays above

CCOC(=O)C(Cl)Cc1cc(-n2nc(C)n(C(F)F)c2=O)c(F)cc1Cl (stereo not drawn)
inactive: all assays above

CNC(=O)ON=CC(C)(C)SC
inactive: [1] | [2] | [3] | [4] | [5] | [6] | [7] | [8] | [10]
active: [4] 167 µM

C#CCOS(=O)OC1CCCCC1Oc1ccc(C(C)(C)C)cc1 (stereo not drawn)
active: [7] 2.4 µM | [10] 2.4 µM
inactive: all other assays above

CC(Oc1ccc(Cl)cc1Cl)C(=O)O (stereo not drawn)
inactive: all assays above

CCOc1cc(Oc2ccc(C(F)(F)F)cc2Cl)ccc1[N+](=O)[O-]
active: [10] 22 µM
inactive: all other assays above

COC(=O)N(OC)c1ccccc1COc1ccn(-c2ccc(Cl)cc2)n1
active: [10] 2.65 µM
inactive: all other assays above

Cc1ccc(-c2c(Cl)nc(C#N)n2S(=O)(=O)N(C)C)cc1
inactive: all assays above

N#Cc1cc(Br)c(O)c(Br)c1
active: [10] 39.9 µM
inactive: all other assays above

COc1nc(C)nc(NC(=O)NS(=O)(=O)c2ccccc2CCC(F)(F)F)n1
inactive: all assays above

CCNc1nc(Cl)nc(NCC)n1
inactive: all assays above

COc1ccc(C(c2ccc(OC)cc2)C(Cl)(Cl)Cl)cc1
inactive: [1] | [2] | [3] | [4] | [5] | [6] | [7] | [8] | [9] | [10]
active: [2] 21.6 µM | [7] 3.88 µM | [10] 65.1 µM and 15.6 µM and 11.9 µM

O=C(Nc1ccccc1)Nc1ccnc(Cl)c1
active: [10] 37 µM
inactive: all other assays above

C=CC1(C)OC(=O)N(c2cc(Cl)cc(Cl)c2)C1=O (stereo not drawn)
inactive: all assays above

N#CC(CCc1ccc(Cl)cc1)(Cn1cncn1)c1ccccc1 (stereo not drawn)
inactive: all assays above

Oc1ccccc1-c1ccccc1
active: [1] 23 µM | [4] 68.5 µM | [9] 189 µM | [10] 65.7 µM
inactive: [1] | [4] | [5] | [6] | [7] | [8] | [9] | [10]

C=CCC1=C(C)C(OC(=O)C2C(C=C(C)C)C2(C)C)CC1=O (stereo not drawn)
inactive: [1] | [2] | [3] | [4] | [5] | [6] | [7] | [8]
active: [1] 67.2 µM [middle of 5 runs] | [2] 54.7 µM | [5] 107 µM | [7] 35 µM [middle of 4 runs] | [9] 74.8 µM [middle of 6 runs] | [10] 43.8 µM [middle of 6 runs]

Fc1ccc(Oc2ccnc3cc(Cl)cc(Cl)c23)cc1
inactive: all assays above

CC(C)Oc1cc(-n2nc(C(C)(C)C)oc2=O)c(Cl)cc1Cl
active: [9] 50 µM | [10] 25.1 µM
inactive: all other assays above

CCCC1COC(Cn2cncn2)(c2ccc(Cl)cc2Cl)O1 (stereo not drawn)
active: [7] 50 µM | [10] 50 µM
inactive: [1] | [2] | [3] | [4] | [5] | [6] | [7] | [8] | [9] | [10]

CC(C)C1(C)N=C(c2nc3ccccc3cc2C(=O)O)NC1=O (stereo not drawn)
inactive: all assays above
